# Assay outcomes from PubChem BioAssay.
# NALP1 inh = NALP1 inhibition; S. cerevisiae NALP1/ASC/caspase-1 growth, X-gal OD620, 72 h; actives 0.61% (n = 280,000); inhibition, % at 10 µM; in the data active = inhibition mostly above about 24%, no sharp cut-off; inactive = mostly below about 32%
# SUMO Mot1 rescue = SUMOylation pathway inhibition by Mot1-301 growth rescue. growth rescue, % at 18.8 µM. AID 2716. S. cerevisiae Mot1-301 growth rescue, ATP luminescence, 38.5C; percent above DMSO median, 100 means doubled. actives 1% (n = 320,000);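 active = every valid replicate shows activation above 250% relative to neutral control wells; inactive = the rest, any valid replicate at or below 250%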
# PolyA inhibitor = inhibitors of polyadenylation in S. cerevisiae | S. cerevisiae SKY197-pL101 polyadenylation reporter, beta-gal luminescence; efflux-impaired pdr1/pdr3 knockout yeast; score 100 = 6 SD above DMSO | activity score, % at 12 µM | actives 0.02% (n = 300,000);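 active = lowest replicate activity score at least 50, where 100 means six control SD above control mean; inconclusive = lowest score under 50 but half or more replicates reach 50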;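 also: yeast exposed to compound for 9 h at 30 °C; higher score means more reporter readthrough which indicates perturbed polyadenylation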
# NALP3 yeast inh = NALP3 inhibition in yeast | AID 2825 | actives 0.39% (n = 330,000) | Yeast reconstituted NLRP3/ASC/caspase-1, beta-gal luminescence, 24 h | inhibition, % at 10 µM;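 active = inhibition of 50% or more; inactive = inhibition below 50%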
# Yeast Mot1 SUMO = yeast SUMO pathway inhibition in dose response; 2,300 tested, under 10 active; shares compounds with SUMO Mot1 rescue; growth activity, percent, % at 42 µM; S. cerevisiae Mot1-301 galactose growth, ATP luminescence, 24 h; -100 = growth of slx-deleted rescue strain;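 active = Signal drops as the depositor expects, and the fitted half-maximal dose is no more than ten times the top valid tested dose; inconclusive = Poor fit, or a flat curve whose signal drops by 30% to 70%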;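 also: more negative values mean stronger growth rescue toward the control strain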
# Numbers stand for hits; i = inactive; ? = inconclusive; nt = no result given; + = active, no number. Rows were chosen to be rich in hits. Some 1.8% of all compounds tested hit in one or more screens of this group.
SMILES,NALP1 inh,SUMO Mot1 rescue,PolyA inhibitor,NALP3 yeast inh,Yeast Mot1 SUMO
O=C(CSc1nnc(CNC(=O)c2ccccc2F)o1)NCCc1ccccc1,i,+,i,i,i
CCCCOC(=O)Nc1nnc(CCOCC)s1,i,i,i,i,nt
CCC(CC)C(=O)N1CCCC(c2nc(-c3cccs3)no2)C1 (stereo unspecified),i,503,i,i,i
Cc1cccc(NCCC(=O)c2ccc(Br)cc2)c1,i,i,i,i,nt
CCOC(=O)CC1C(=O)NCCN1C(=O)c1c(F)cccc1F (stereo unspecified),i,i,i,i,nt
O=[N+]([O-])c1cncc([N+](=O)[O-])c1Nc1ccccc1Cl,i,813,i,i,i
O=S(=O)(Nc1ccc(-c2nc3cccnc3s2)cc1)c1cc(F)ccc1F,i,370,i,i,i
COc1ccc(CCNS(=O)(=O)CCNC(=O)c2ccc3c(c2)OCO3)cc1,nt,i,i,i,nt
CCCCNC(=O)N1CCC(CCC(=O)N(C)Cc2ccccc2)CC1,i,375,i,i,i
O=C(CCCc1nc2ccccc2s1)N1CCN(c2ccccc2)CC1,i,i,i,i,nt
COc1cc(OC)cc(C(=O)Nc2cccc3nc(C)ccc23)c1,i,i,i,i,nt
COc1cc2nc(CSc3ncn[nH]3)[nH]c(=O)c2cc1OC,i,556,i,i,i
CC(=O)Nc1ccc(Br)c(Cl)c1,i,i,i,i,nt
COc1ccccc1C1NC(=O)CS1 (stereo unspecified),i,360,i,i,i
Oc1c(Cl)cc(CN2CCOCC2)c2cccnc12,nt,i,nt,i,nt
Cc1ccc(/C=C2\SC(N3CCCC3)=NC2=O)cc1,i,477,i,i,i
Cc1ccc(S(=O)(=O)N2CCOCC2)cc1NC(=O)COC(=O)CCC(=O)c1cccs1,i,522,i,i,i
CC(NC(=O)/C=C/c1ccccc1)c1ccccc1 (stereo unspecified),i,i,i,i,nt
Cc1ccc(NC(=S)NCCC2=CCCCC2)cc1,i,i,i,i,nt
Cc1ccc(NC(=O)COc2ccccc2C(=O)NCCN(C)C)cc1,i,800,i,i,i
Cc1ccc(Sc2cnccc2C#N)cc1,i,618,i,i,i
NC(=O)c1ccccc1NC(=O)c1ccc2ccccc2c1,i,i,i,i,nt
Cn1c(=O)c2c(ncn2CC(=O)OCC(=O)Nc2ccc(Cl)cc2)n(C)c1=O,i,847,i,i,i
NS(=O)(=O)c1cccc(NC(=O)c2cccnc2Oc2ccccc2)c1,i,936,i,i,i
CCc1nn2c(=O)cc(COc3cccc(NC(=O)c4ccco4)c3)nc2s1,i,i,i,i,nt
SMILES,NALP1 inh,SUMO Mot1 rescue,PolyA inhibitor,NALP3 yeast inh,Yeast Mot1 SUMO
CCC(=O)N1CCc2cc(S(=O)(=O)N(C)c3ccc(Br)cc3)ccc21,i,nt,i,i,nt
O=C(c1ccccc1F)N1CCC(O)(c2cccnc2)CC1,i,nt,i,i,nt
N=c1sccn1CC(=O)Nc1cccc(S(N)(=O)=O)c1,i,489,i,i,i
CCOC(=O)[C@@H]1[C@H]2COc3ccccc3[C@H]2N2C(=O)N(c3cccc(Cl)c3)C(=O)[C@]12C,nt,i,nt,i,nt
Cc1ccc2c(C)c(C(=O)N(C)C(C)c3ccncn3)oc2c1C (stereo unspecified),i,359,i,i,i
COc1ccc(/C=N/NC(=O)c2ccc(NS(=O)(=O)c3cccs3)cc2)cc1,nt,i,nt,i,nt
N#Cc1ccsc1NC(=O)CN1CCCCCC1,i,i,i,i,nt
CN(c1ccccc1C(=O)N1CCN(Cc2ccc3c(c2)OCO3)CC1)S(C)(=O)=O,36,+,i,i,i
O=C(OCc1cccc([N+](=O)[O-])c1)c1cc2ccccc2oc1=O,i,i,i,i,nt
O=C(NCC(c1ccco1)N1CCCCC1)c1cccc(S(=O)(=O)Nc2ccccc2Cl)c1 (stereo unspecified),i,i,i,i,nt
Cc1c(Cl)cccc1NC(=O)Cn1c(CCC(=O)O)ccc1-c1ccccc1,i,429,i,i,i
CCCCn1c(/N=C/c2ccc3c(c2)OCO3)nc2ccccc21,i,577,i,i,i
Cc1nnc(C)n1/N=C/c1cc2ccccc2nc1Cl,i,608,i,i,i
O=C(O)/C=C/C(=O)Nc1ccc(S(=O)(=O)Nc2nccs2)cc1,i,i,i,i,nt
Cc1ccc(NC(=O)c2cccnc2)cc1C,i,i,i,i,nt
CN(C)c1ccc(NS(=O)(=O)c2cccc(Cl)c2)cc1,i,733,i,i,i
CN(C)CCOC(c1ccc(Cl)cc1)c1ccccn1 (stereo unspecified),i,974,i,i,i
